SMILES strings stand for the structures. Hit rate of the full screen: of about 3,200 compounds, about 2,600 (81%) were called active.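 The calls were made as follows: active = activation above the all-compound mean plus 3 SD, ignoring values outside control-based bounds (cut at about 4.8% in these data); inactive = the rest.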 The set was probably picked from earlier hits. Only a sample is shown.

A short description of this assay: apparent activators from fluorescence artefacts, no enzyme – biochemical, fluorescence intensity, high throughput, artefact control for kallikrein-7 zymogen activator project (AID 686952).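 Also: value is the 4 h activation minus the activation read at time zero.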 The conditions noted are these: EDANS-DABCYL substrate fluorescence interference, 4 h, at 7 µM, stronger effect = higher value.
Turning to `Cc1nc2ccc(N3CCN(C)CC3)cc2nc1C`, the activation is 13.9% (active).

Consider `COc1cccc(-c2nc3ccc(N4CCN(C)CC4)cc3[nH]2)c1`, for which the activation was 65.7% (active).

In the case of `CCOc1ccc(-c2cc(C)[n+](CCN(CC)CC)c(-c3ccc(OCC)cc3)c2)cc1`, the activation was 37.3% (active).

`CCOC(=O)c1c(N)n(CCN2CCOCC2)c2nc3ccccc3nc12`: the activation was 31.4% (active).

Values taken from PubChem BioAssay AID686952 (The Scripps Research Institute Molecular Screening Center, 2013).
